Experimental findings from PubChem BioAssay (NCATS) are described below.

Assay [1] can be described thus: Primary qHTS for inhibitors of nuclear receptor binding SET domain protein 2 (NSD2) in an isogenic RCH-ACV NSD2 p.E1099K mutant (9B) (AID 1645876). Further: nearly all actives have a fitted effect of over 70% in size. Further: potency means the concentration at half of the fitted maximal effect. On the technique in general: qHTS replaces the single test concentration by a dilution series.
Assay [2] concerns the target Glutathione peroxidase 1 (Homo sapiens) (UniProt P07203). The assay is described as follows: Primary qHTS Assay for Inhibitors of Recombinant Selenoprotein Glutathione Peroxidase 1 (GPX1) (AID 1845191). Further: nearly all actives have a fitted effect of over 65% in size. In a few lines: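 Recombinant GPX1 (10 nM final) was preincubated with compound for 30 min at room temperature, then reacted with 1 mM GSH, 0.5 mM CHP, 0.5 mM NADPH and 100 nM glutathione reductase; NADPH fluorescence (340/450 nm) was read at 0 and 15 min.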

Assay [3] is described as follows: Primary qHTS for inhibitors of nuclear receptor binding SET domain protein 2 (NSD2) in an RCH-ACV wild type WT cells (2C) (AID 1645877). Further: nearly all actives have a fitted effect of over 70% in size.
Assay [4] concerns the target Phospholipid hydroperoxide glutathione peroxidase GPX4 (Homo sapiens) (UniProt P36969). Description: Primary qHTS Assay for Inhibitors of Recombinant Selenoprotein Glutathione Peroxidase 4 (GPX4) (AID 1845192). Further: nearly all actives have a fitted effect of over 65% in size. In a few lines: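 GR-coupled readout: 100 nM GR, 1 mM GSH, 0.5 mM NADPH; NADPH fluorescence (ex 340/em 450 nm) read at t=0 and after 15 min RT. GPX4 200 nM, preincubated 30 min with compound; substrate 0.5 mM CHP.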

Assay [5] deals with Rap guanine nucleotide exchange factor 3 (Homo sapiens) (UniProt O95398). The assay is described as follows: Counterscreen qHTS for antagonist of cAMP-regulated guanine nucleotide exchange factor 3 (EPAC1) (AID 1645888).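 Further: fluorescence loss as bound BODIPY-GDP is released from Rap1B.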 In a few lines:
(§1)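 Measured: fluorescence of BODIPY-GDP bound to Rap1B, which falls as exchange proceeds. Conditions include 50 uM competing GDP, 5 and 30 min reads, and a later cAMP challenge for antagonist detection.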

For assay [6] the target is unchanged. Description: Counterscreen qHTS for agonist of cAMP-regulated guanine nucleotide exchange factor 3 (EPAC1) (AID 1645889). Further: nearly all actives have a fitted effect of over 40% in size. In a few lines:
as §1
(A counterscreen serves to expose hits that act by an unwanted route or on another target.)

Assay [7] in a line: NCATS anti-infectives library activity on the primary C. elegans qHTS viability assay (AID 1745855; calls by dose curve). The conditions noted are these: C. elegans worm area imaging, day 7; at 41.8 µM (top of the series) unless noted. In a few lines: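 Viability read-out is GFP fluorescence of PE254-GFP-FLuc C. elegans, measured by laser cytometry (488 nm) at day 0, 3 and 7. Ten L1 worms per well were incubated 7 days at 21 °C with compounds and bacterial capsules in S medium.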

Assay [8] addresses Luciferin 4-monooxygenase (Photinus pyralis) (UniProt P08659). Description: Primary firefly luciferase (FLuc) qHTS assay for identification of artifact compounds. (AID 1845220). Further: nearly all actives have a fitted effect of over 60% in size. The settings on record: outcome: dose series up to 54.1 µM. In a few lines:
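Reaction readout was CCD-imaged luminescence, taken 5 min after adding 10 nM purified firefly enzyme to compound-treated wells holding 10 uM luciferin and ATP in pH 7.6 buffer.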

Assay [9] in a line: Primary fluorescence-based thiol-reactive (MSTI) qHTS assay for identification of artifact compounds. (AID 1845221).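 Further: thiol-reactive compounds lower the probe fluorescence signal; nearly all actives have a fitted effect of over 65% in size.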 In a few lines: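 qHTS titration of compound; 4 uM MSTI, PBS pH 7.4, 2% DMSO; 1 h RT, dark; fluorescence 525/598 nm; normalized to Acetyl-MSTI and MSTI; 4-parameter Hill fit.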
The nature of assay [10]: NCATS anti-infectives library activity on HEK293 viability as a counter-qHTS vs the C. elegans viability qHTS (AID 1745854).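 Further: HEK293 cells exposed to compounds for 24 hr before the viability read.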 In a few lines: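 HEK293 cells (1,500/well) exposed 24 hr at 37C to 1:5 titrations, up to 41.7 uM final; counter-screen to a C. elegans viability qHTS. Viability by CellTiter-Glo luminescence after 10 min at room temperature; digitonin as control.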

Assay [11] concerns the target Metallo-beta-lactamase type 2 (Klebsiella pneumoniae) (UniProt C7C422). Description: qHTS to identify inhibitors of the New Delhi Metallo-beta-lactamase (NDM): assay validation screen against the NCATS LOPAC Collection (AID 1794843).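 Further: nitrocefin turnover by NDM-1 measured as 485 nm absorbance at plateau.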 In a few lines:
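NDM-1 at 2 nM final in 50 mM HEPES pH 7.0 with 1 uM ZnSO4 and 0.01% Tween20 was preincubated with library compounds in DMSO. Nitrocefin (50 uM stock) was then added, and absorbance at 485 nm was read at the kinetic plateau.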

Inconclusive results are not listed. Where a call stands in place of a potency, no number is given. Calls of active or inactive are those of the source. Unless noted, the call rests on the fitted dose curve; in most records, active means well fitted curve in the direction sought with a large enough effect; inconclusive means small, poorly fitted or top-dose-only effect, or another doubt; inactive means no such curve, though single readings can be large; an effect the other way counts as inactive or inconclusive.

Metallo-beta-lactamase type 2 (Klebsiella pneumoniae), sequence (C7C422 whole entry, looked up): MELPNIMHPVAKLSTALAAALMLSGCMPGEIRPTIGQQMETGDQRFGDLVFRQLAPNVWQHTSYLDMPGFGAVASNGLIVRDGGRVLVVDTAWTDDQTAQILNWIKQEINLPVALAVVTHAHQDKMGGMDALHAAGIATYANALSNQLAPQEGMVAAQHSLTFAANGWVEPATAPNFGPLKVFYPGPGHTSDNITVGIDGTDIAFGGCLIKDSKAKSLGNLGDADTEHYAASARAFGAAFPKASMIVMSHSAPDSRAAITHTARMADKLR
Phospholipid hydroperoxide glutathione peroxidase GPX4 (Homo sapiens), sequence (P36969 whole entry, looked up): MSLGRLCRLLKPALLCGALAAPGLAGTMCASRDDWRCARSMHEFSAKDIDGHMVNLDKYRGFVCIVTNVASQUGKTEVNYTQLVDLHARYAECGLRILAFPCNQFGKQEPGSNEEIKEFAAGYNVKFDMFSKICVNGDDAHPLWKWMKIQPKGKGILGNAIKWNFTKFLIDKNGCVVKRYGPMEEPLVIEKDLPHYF
Glutathione peroxidase 1 (Homo sapiens), sequence (P07203 whole entry, looked up): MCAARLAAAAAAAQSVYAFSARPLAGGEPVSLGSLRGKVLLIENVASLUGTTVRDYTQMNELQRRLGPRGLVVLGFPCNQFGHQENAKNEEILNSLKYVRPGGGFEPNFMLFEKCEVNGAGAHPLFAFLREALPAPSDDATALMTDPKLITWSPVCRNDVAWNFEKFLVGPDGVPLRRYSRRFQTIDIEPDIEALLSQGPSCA
Rap guanine nucleotide exchange factor 3 (Homo sapiens), sequence (O95398 whole entry, looked up): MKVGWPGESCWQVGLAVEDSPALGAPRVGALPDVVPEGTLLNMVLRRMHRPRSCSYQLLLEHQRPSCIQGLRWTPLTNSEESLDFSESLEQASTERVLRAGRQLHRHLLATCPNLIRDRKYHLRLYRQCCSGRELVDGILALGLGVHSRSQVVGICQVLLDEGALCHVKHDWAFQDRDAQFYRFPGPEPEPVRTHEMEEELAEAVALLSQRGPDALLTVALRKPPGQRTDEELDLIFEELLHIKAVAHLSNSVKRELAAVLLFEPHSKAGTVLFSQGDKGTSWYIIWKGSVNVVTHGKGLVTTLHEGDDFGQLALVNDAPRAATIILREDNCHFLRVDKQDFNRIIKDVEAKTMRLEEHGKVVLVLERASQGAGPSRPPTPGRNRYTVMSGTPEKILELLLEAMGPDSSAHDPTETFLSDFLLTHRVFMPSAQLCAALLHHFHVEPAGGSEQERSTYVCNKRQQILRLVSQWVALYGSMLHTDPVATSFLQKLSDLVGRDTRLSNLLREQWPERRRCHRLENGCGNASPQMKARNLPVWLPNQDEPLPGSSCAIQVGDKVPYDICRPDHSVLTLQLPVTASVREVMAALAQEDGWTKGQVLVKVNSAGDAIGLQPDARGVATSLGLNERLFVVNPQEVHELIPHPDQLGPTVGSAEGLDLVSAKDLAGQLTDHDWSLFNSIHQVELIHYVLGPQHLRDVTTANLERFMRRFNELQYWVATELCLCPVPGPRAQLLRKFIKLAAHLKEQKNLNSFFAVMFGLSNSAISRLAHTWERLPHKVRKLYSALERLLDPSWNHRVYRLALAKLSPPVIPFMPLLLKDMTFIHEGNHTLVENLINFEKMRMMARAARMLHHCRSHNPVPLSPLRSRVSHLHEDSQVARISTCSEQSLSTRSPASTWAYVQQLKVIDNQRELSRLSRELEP

For `CN1CCc2cccc3c2[C@H]1Cc1ccc(O)c(O)c1-3`, the Potency in assay [1] is 6.68 µM (active). Also, the Potency result in assay [2] was “inactive”.
Take `CC(=O)Nc1ccc(CC(=O)O)cc1`: the Potency entry in assay [1] and in [2] was “inactive” throughout.
For the molecule `CC1CCc2c(N3CCC(O)CC3)c(F)cc3c(=O)c(C(=O)O)cn1c23` (stereo not given), the Potency result in [1], in assay [3] and in assay [4] was “inactive” in each case.
Take `CCc1oc2ccccc2c1C(=O)c1cc(Br)c(O)c(Br)c1`: the call in [5] and in [6] was inactive.
Take `OC[C@H]1O[C@@H](Oc2ccc(O)cc2)[C@H](O)[C@@H](O)[C@@H]1O`: the outcome in [7] is “inactive [at 83.3 µM]”.
Regarding `CC[C@]12CCCN3CCc4c(n(c5ccccc45)C(=O)C1)[C@@H]32`, the outcome in assay [8] and in assay [9] was inactive.
Regarding `O=C1[C@H](CC[C@H](O)c2ccc(F)cc2)[C@@H](c2ccc(O)cc2)N1c1ccc(F)cc1`, the result in [8] and in assay [9] was inactive.
Turning to `C#C[C@]1(O)CC[C@H]2[C@@H]3CCC4=Cc5oncc5C[C@]4(C)[C@H]3CC[C@@]21C`, the Potency result in assay [2] and in assay [4] was “inactive” each time.
Regarding `CC(=O)O[C@]1(C(C)=O)CC[C@H]2[C@@H]3C=C(Cl)C4=CC(=O)CC[C@]4(C)[C@H]3CC[C@@]21C`, the Potency entry in assay [2] and in assay [4] was “inactive” throughout.
On to `C/C=C/c1ccc(O)c(OC)c1`, for which the Potency entry in assay [4] is “inactive”.
In the case of `N#C/C(=C1\SCC(c2ccccc2Cl)S1)n1ccnc1` (stereo not given), the Potency entry in assay [2] is “inactive”.
`O=C(Nc1ccccc1)OCC(CN1CCCCC1)OC(=O)Nc1ccccc1` (stereo not given): the outcome in [10] was inactive. Further, the Potency entry in assay [4] was “inactive”.
Take `C[N+]1(C)CCC(=C(c2ccccc2)c2ccccc2)CC1`: in assay [2], the Potency entry is “inactive”.
Still for that read-out and setting: with `NC1CCN(c2nc3c(cc2F)c(=O)c(C(=O)O)cn3-c2ccc(F)cc2F)C1` (stereo not given) the entry was “inactive”.
Consider `NC(N)=NCc1cccc(I)c1`, for which the outcome in assay [11] was inactive. Further, the Potency result in assay [2] is “inactive”.
Take `O=C1c2cccc3c2[C@H](CCC3)CN1[C@@H]1CN2CCC1CC2`: the Potency result in assay [2] was “inactive”.
For `CCCCNc1ccc(C(=O)OCCOCCOCCOCCOCCOCCOCCOCCOCCOC)cc1`, the Potency result in assay [4] is “inactive”.
For `CCN(CC)CCOC(=O)C(Cc1cccc2ccccc12)CC1CCCO1` (stereo not given), the Potency result in assay [2] and in assay [4] was “inactive” throughout.
As for `C=C[C@H]1CN2CC[C@H]1C[C@H]2[C@H](O)c1ccnc2ccc(OC)cc12`, the Potency result in assay [2] was “inactive”. Besides, the molecule was classed as inactive in assay [8] and in [9].
As to `CN(C)CCOC(c1ccc(Cl)cc1)c1ccccn1` (stereo not given), the Potency result in assay [2] was “inactive”.
Turning to `CCC1NC(=O)c2cc(S(N)(=O)=O)c(Cl)cc2N1` (stereo not given), the Potency result in assay [2] and in assay [4] was “inactive” each time.
On to `COc1cc(N)c(Cl)cc1C(=O)NC1CCN(Cc2ccccc2)CC1`, for which the Potency entry in [2] and in assay [4] was “inactive” each time.
As for `COc1ccc(-c2cc(C(F)F)nn2-c2ccc(S(N)(=O)=O)cc2)cc1F`, the Potency result in assay [2] and in assay [4] was “inactive” each time.
Turning to `CC(=O)OCC1=C(C(=O)O)N2C(=O)[C@@H](NC(=O)CSc3ccncc3)[C@H]2SC1`, the Potency entry in assay [4] was “inactive”.
Regarding `CCOC(=O)[C@H](CCc1ccccc1)N[C@@H](C)C(=O)N1[C@H](C(=O)O)C[C@H]2CCCC[C@@H]21`, the molecule was called inactive in assay [11]. The Potency result in [2] and in assay [4] was “inactive” throughout.
For the molecule `O=C1C(CCS(=O)c2ccccc2)C(=O)N(c2ccccc2)N1c1ccccc1` (stereo not given), the Potency result in [2] and in assay [4] was “inactive” throughout.
`CC(C)Nc1cccnc1N1CCN(C(=O)c2cc3cc(NS(C)(=O)=O)ccc3[nH]2)CC1`: the molecule was called inactive in assay [10]. Also, the Potency result in assay [2] and in assay [4] was “inactive” each time.
Consider `O=C(O)P(=O)(O)O`, for which the molecule was classed as inactive in [10]. Besides, the Potency result in assay [2] and in assay [4] was “inactive” each time.
In the case of `c1ccc(-c2nc[nH]c2-c2ccccc2)cc1`, the Potency entry in [2] and in assay [4] was “inactive” throughout.
For `CCOC(=O)Nc1ccc2c(c1)N(C(=O)CCN1CCOCC1)c1ccccc1S2`, the Potency result in assay [2] and in assay [4] was “inactive” in each case.
For `NC(=O)c1ccccc1O`, the Potency entry in assay [4] is “inactive”.
Consider `CN(CCCN1c2ccccc2CCc2ccccc21)CC(=O)c1ccc(Cl)cc1`, for which the Potency entry in [2] and in assay [4] was “inactive” throughout.
Consider `CCCN(CCc1cccs1)[C@H]1CCc2c(O)cccc2C1`, for which the Potency entry in assay [4] was “inactive”.
As for `COc1cc(O)c(C(=O)c2ccccc2)cc1S(=O)(=O)O`, the Potency result in [2] and in [4] was “inactive” in each case.
Consider `CCCc1ncc(C[n+]2ccccc2C)c(N)n1`, for which the Potency entry in [2] is “inactive”.
Take `CNCCCCOc1ccccc1Cc1ccccc1`: the Potency entry in assay [4] is “inactive”.
Turning to `COc1cc(NS(=O)(=O)c2ccc(N)cc2)ncn1`, the Potency entry in assay [2] is “inactive”.
In the case of `CCCCC(CC)CN1CN(CC(CC)CCCC)CC(C)(N)C1` (stereo not given), the Potency result in assay [2] and in assay [4] was “inactive” in each case.
Turning to `CN1CCN(C2=Nc3ccccc3Sc3ccc(Cl)cc32)CC1`, the Potency result in [4] was “inactive”.
Regarding `O=C(NC1CCN(CCc2c[nH]c3ccccc23)CC1)c1ccccc1`, the Potency entry in assay [2] is “inactive”.
In the case of `CC(C)Cc1ccc(CC(=O)O)cc1`, the Potency result in assay [2] and in assay [4] was “inactive” throughout.
Consider `CCOC(=O)c1ccc(N)cc1`, for which the Potency entry in assay [2] and in [4] was “inactive” each time.
As to `CN=C(N)NCCC[C@H](N)C(=O)O`, in assay [11], the molecule was called inactive. The Potency entry in assay [2] and in assay [4] was “inactive” each time.
Consider `C#C[C@]1(OC(C)=O)CC[C@H]2[C@@H]3CCC4=C/C(=N/O)CC[C@@H]4[C@H]3CC[C@@]21CC`, for which the Potency result in assay [2] and in assay [4] was “inactive” in each case.
As for `CCN1CCCC(OC(=O)C(c2ccccc2)c2ccccc2)C1` (stereo not given), the Potency result in [2] and in assay [4] was “inactive” each time.
